Assay [1] has as its target Acetylcholinesterase (Homo sapiens) (UniProt P22303). The experiment in a line: Acetylcholinesterase (AChE) small molecule antagonists: colormetric cell-based qHTS assay (AID 1347395). Note: nearly all actives have a fitted effect of over 30% in size. In a few lines:
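SH-SY5Y cells attached overnight, exposed to compound 30 min at 37 C, then given DTNB/acetylthiocholine; after 90 min at 37 C, colorimetric thiocholine read gives cellular AChE activity.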
For orientation: Quantitative high-throughput screening tests each substance at several concentrations.

Assay [2] shares this target. The experiment in a line: Acetylcholinesterase (AChE) small molecule antagonists: enzyme-based qHTS assay (AID 1347397). Note: nearly all actives have a fitted effect of over 55% in size. The note with it: Potency: AChE enzyme activity inhibition; outcome: AChE enzyme activity inhibition. A digest of the protocol: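 In this quantitative HTS, compounds from the Tox21 10K collection were preincubated 30 min at ambient temperature with recombinant human AChE dispensed at 50 mU/mL. Hydrolysis of acetylthiocholine was then followed for 10 min by DTNB colour development.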

The target is the same in assay [3]. As to the kind of experiment: Acetylcholinesterase (AChE) small molecule antagonists: fluorescence cell-based qHTS assay (AID 1347398). Note: nearly all actives have a fitted effect of over 50% in size. Note: potency is the fitted concentration of half-maximal effect. To be noted: Potency: AChE activity; outcome: AChE activity. In a few lines: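 Cells (SH-SY5Y) attached overnight, were dosed with compound or DMSO vehicle for 30 min at 37 C, and then incubated 40 min at room temperature with acetylthiocholine and Thiolite Green; green fluorescence indexed AChE activity.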

Assay [4] has the same target. The experiment in a line: Acetylcholinesterase (AChE) small molecule antagonists: enzyme-based qHTS assay with human liver microsomes (AID 1347399). Note: nearly all actives have a fitted effect of over 60% in size. The note with it: Potency: qHTS inhibition; outcome: qHTS inhibition. In a few lines:
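Recombinant human AChE (50 mU/mL in the enzyme mix) and human liver microsomes (0.25 mg/mL final) were preincubated with compound and NADPH (0.25 mg/mL final) for 30 min at 37 C. Acetylthiocholine/DTNB was then added; thiocholine was read colorimetrically after 10 min at room temperature.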

Results filed as inconclusive are left out. More than one record can exist for a structure, and the calls need not agree. Active and inactive are the calls of the source. Calls come from the whole dose curve.
% is set by controls: 0 for no effect and ±100 for the full control effect.

Acetylcholinesterase (Homo sapiens), sequence (P22303 whole entry, looked up): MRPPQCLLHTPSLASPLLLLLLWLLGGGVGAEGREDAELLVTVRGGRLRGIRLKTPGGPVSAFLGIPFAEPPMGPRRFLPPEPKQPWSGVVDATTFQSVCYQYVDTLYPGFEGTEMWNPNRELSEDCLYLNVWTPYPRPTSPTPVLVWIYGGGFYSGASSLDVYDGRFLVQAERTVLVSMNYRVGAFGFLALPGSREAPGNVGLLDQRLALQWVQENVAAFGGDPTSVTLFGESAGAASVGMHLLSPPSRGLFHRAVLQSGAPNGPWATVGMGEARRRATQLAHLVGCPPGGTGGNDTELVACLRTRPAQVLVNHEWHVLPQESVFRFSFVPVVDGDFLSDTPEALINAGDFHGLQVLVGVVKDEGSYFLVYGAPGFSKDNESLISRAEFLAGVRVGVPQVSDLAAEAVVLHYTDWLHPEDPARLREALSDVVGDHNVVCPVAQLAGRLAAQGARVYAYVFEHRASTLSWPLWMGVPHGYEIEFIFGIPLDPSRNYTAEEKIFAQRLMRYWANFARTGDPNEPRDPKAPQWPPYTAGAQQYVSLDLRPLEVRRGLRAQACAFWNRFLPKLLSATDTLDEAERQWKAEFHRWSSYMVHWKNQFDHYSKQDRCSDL

For the compound `CN(c1nccc(=O)[nH]1)C1CCN(c2nc3ccccc3n2Cc2ccc(F)cc2)CC1`, the Potency entry in assay [1], in assay [2], in assay [3] and in assay [4] was “inactive” throughout.

For the compound `CCCCCCCC/C=C\CCCCCCCC(N)=O`, the Potency entry in assay [1], in assay [2], in assay [3] and in assay [4] was “inactive” each time.

As to `CCC(=O)OC(=O)CC`, the Potency entry in assay [1], in assay [2], in assay [3] and in assay [4] was “inactive” throughout.

Consider `C=COCCOCCOC=C`, for which the Potency result in assay [1], in assay [2], in assay [3] and in assay [4] was “inactive” each time.

In the case of `C[Si](C)(C)O[Si](C)(C)C`, the Potency entry in assay [1], in assay [2] and in assay [4] was “inactive” in each case. The Potency in assay [3] is 35.4 µM (active) and inactive.

For `CC(C)OC(=O)COc1ccc(Cl)cc1Cl`, the Potency result in assay [1], in assay [2], in assay [3] and in assay [4] was “inactive” each time.

On to `COC(=O)c1ccc([N+](=O)[O-])cc1`, for which the Potency result in assay [1], in assay [2], in assay [3] and in assay [4] was “inactive” throughout.

On to `Clc1ccc2c(c1)C(N1CCNCC1)=Nc1ccccc1O2`, for which the Potency result in assay [1], in assay [2], in assay [3] and in assay [4] was “inactive” each time.

As for `CCC(Cl)CC(Cl)C(Cl)C(Cl)C(Cl)C(C)Cl` (stereo not given), in assay [1], the activity, negative = inhibition is -0.388% [at 23.6 µM] (inactive). Besides, the activity change, negative = inhibition is -3.68% [at 23.6 µM] (inactive) in assay [2], 0.856% [at 23.8 µM] (inactive) in assay [3] and 0.639% [at 23.6 µM] (inactive) in assay [4].

For `CC(=O)OC(C)(C)C1CC=C(C)CC1` (stereo not given), the Potency entry in assay [1], in assay [2], in assay [3] and in assay [4] was “inactive” in each case.

Turning to `CCSC(=O)N(CC)CC`, the Potency result in assay [1], in assay [2], in assay [3] and in assay [4] was “inactive” throughout.

`O=C(O)Cc1csc(-c2ccc(Cl)cc2)n1`: the Potency result in assay [1], in assay [2], in assay [3] and in assay [4] was “inactive” in each case.

For the compound `O=C(c1ccc(O)cc1O)c1ccc(O)cc1O`, the Potency result in assay [1], in assay [2], in assay [3] and in assay [4] was “inactive” throughout.

Turning to `CC(C)Cc1ccccc1`, the Potency result in assay [1], in assay [2], in assay [3] and in assay [4] was “inactive” each time.

In the case of `CC(C)(C)C1CCCCC1O` (stereo not given), the Potency entry in assay [1], in assay [2], in assay [3] and in assay [4] was “inactive” in each case.

Regarding `O=S(c1cc(Cl)cc(Cl)c1O)c1cc(Cl)cc(Cl)c1O`, the Potency entry in assay [1], in assay [2], in assay [3] and in assay [4] was “inactive” each time.

As for `CC(C)CCCCCCCOC(=O)CCCCC(=O)OCCCCCCCC(C)C`, the Potency result in assay [1], in assay [2], in assay [3] and in assay [4] was “inactive” in each case.

Regarding `CCCCCCCCCCCCCCCC(=O)OC[C@H](O)[C@H]1OC(=O)C(O)=C1O`, the Potency result in assay [1], in assay [2], in assay [3] and in assay [4] was “inactive” throughout.

With `COc1cc(C(=O)NS(=O)(=O)c2ccccc2C)ccc1Cc1cn(C)c2ccc(NC(=O)OC3CCCC3)cc12`, the Potency entry in assay [1], in assay [2], in assay [3] and in assay [4] was “inactive” in each case.

For `CCOC(=O)CC(=O)OCC`, the Potency result in assay [1], in assay [2], in assay [3] and in assay [4] was “inactive” in each case.

Take `Cc1cc(SC2=C(O)C[C@@](CCc3ccc(N)cc3)(C(C)C)OC2=O)c(C(C)(C)C)cc1CO`: the Potency result in assay [1], in assay [2], in assay [3] and in assay [4] was “inactive” throughout.

In the case of `N#Cc1cc(NC(=O)C(=O)O)c(Cl)c(NC(=O)C(=O)O)c1`, the Potency result in assay [1], in assay [2], in assay [3] and in assay [4] was “inactive” each time.

As for `C[C@](N)(Cc1ccc(O)c(O)c1)C(=O)O`, the Potency result in assay [1], in assay [2], in assay [3] and in assay [4] was “inactive” in each case.

`COCCOC(=O)C1=C(C)NC(C)=C(C(=O)OC(C)C)C1c1cccc([N+](=O)[O-])c1` (stereo not given): the Potency entry in assay [1], in assay [2], in assay [3] and in assay [4] was “inactive” each time.

Regarding `CCOc1ccc(NC(=O)CC(C)=O)cc1`, the Potency entry in assay [1], in assay [2], in assay [3] and in assay [4] was “inactive” throughout.

For the compound `CCc1cccc(C)c1N(C(=O)CS(=O)(=O)O)C(C)COC` (stereo not given), the Potency entry in assay [1], in assay [2], in assay [3] and in assay [4] was “inactive” each time.

As to `CC(C)C(=O)OC(=O)C(C)C`, the Potency result in assay [1], in assay [2], in assay [3] and in assay [4] was “inactive” each time.

As to `CC(C)(CO)[C@@H](O)C(=O)NCCCO`, the Potency result in assay [1], in assay [2], in assay [3] and in assay [4] was “inactive” in each case.

Regarding `CC(C)=CC(C)(C)C`, the Potency result in assay [1], in assay [2], in assay [3] and in assay [4] was “inactive” throughout.

Take `CC1=C(C(=O)O)N2C(=O)[C@@H](NC(=O)[C@H](N)C3=CCC=CC3)[C@H]2SC1`: the Potency result in assay [1], in assay [2], in assay [3] and in assay [4] was “inactive” throughout.

On to `FC(F)(Cl)C(F)(Cl)Cl`, for which the Potency entry in assay [1], in assay [2], in assay [3] and in assay [4] was “inactive” throughout.

In the case of `CCOCCOCCO`, the Potency entry in assay [1], in assay [2], in assay [3] and in assay [4] was “inactive” in each case.

Turning to `CCc1cnc(C(=O)O)c(C(=O)O)c1`, the Potency result in assay [1], in assay [2], in assay [3] and in assay [4] was “inactive” each time.

Regarding `O=c1cccc[nH]1`, the Potency result in assay [1], in assay [2], in assay [3] and in assay [4] was “inactive” each time.

With `CCCCN(CCCC)c1ccc(C(=O)c2ccccc2C(=O)O)c(O)c1`, the Potency result in assay [1], in assay [2], in assay [3] and in assay [4] was “inactive” throughout.

Regarding `Nc1ccc2cc(S(=O)(=O)O)ccc2c1`, the Potency entry in assay [1], in assay [2], in assay [3] and in assay [4] was “inactive” throughout.

Take `CCCCCCC(O)CCCCCCCCCCC(=O)O` (stereo not given): the Potency result in assay [1], in assay [2], in assay [3] and in assay [4] was “inactive” each time.

For `C[N+](C)(C)CCO`, the outcome in assay [1], in assay [2], in assay [3] and in assay [4] was inactive.

Regarding `O=c1n(CC2CO2)c(=O)n(CC2CO2)c(=O)n1CC1CO1` (stereo not given), the Potency entry in assay [1], in assay [2], in assay [3] and in assay [4] was “inactive” each time.

For the compound `N/C(=N\N=C\c1ccc(Cl)cc1)N/N=C/c1ccc(Cl)cc1`, the Potency entry in assay [1], in assay [2], in assay [3] and in assay [4] was “inactive” in each case.

Take `Cc1ccc(Cl)c(Nc2ccccc2C(=O)O)c1Cl`: the Potency entry in assay [1], in assay [2], in assay [3] and in assay [4] was “inactive” throughout.

In the case of `Cc1c(C)c2c(c(C)c1OC(=O)c1cccnc1)CC[C@@](C)(CCC[C@H](C)CCC[C@H](C)CCCC(C)C)O2`, the Potency result in assay [1], in assay [2], in assay [3] and in assay [4] was “inactive” throughout.

With `O=S(=O)(O)c1cccc2ccccc12`, the Potency entry in assay [1], in assay [2], in assay [3] and in assay [4] was “inactive” throughout.

On to `O=C(c1ccccc1)c1cc(Cl)ccc1O`, for which the Potency result in assay [1], in assay [2], in assay [3] and in assay [4] was “inactive” in each case.

In the case of `C=CCCCCCCCCO`, the Potency entry in assay [1], in assay [2], in assay [3] and in assay [4] was “inactive” each time.

As for `CC(C)C(=O)C(C)C`, the Potency entry in assay [1], in assay [2], in assay [3] and in assay [4] was “inactive” each time.

As for `O=C1OCCN1/N=C/c1ccc([N+](=O)[O-])o1`, the Potency result in assay [1], in assay [2], in assay [3] and in assay [4] was “inactive” in each case.

Consider `CCCCCC/C=C/CCCCCCCC(=O)O`, for which the Potency entry in assay [1], in assay [2], in assay [3] and in assay [4] was “inactive” each time.

With `CC(=O)SC[C@@H](C)C(=O)N1CCC[C@H]1C(=O)N[C@@H](Cc1ccccc1)C(=O)O`, the Potency entry in assay [1], in assay [2], in assay [3] and in assay [4] was “inactive” each time.

Regarding `Cc1cc(C2CCCCC2)n(O)c(=O)c1`, the Potency result in assay [1], in assay [2], in assay [3] and in assay [4] was “inactive” in each case.

For `O=[N+]([O-])c1ccc2nc[nH]c2c1`, the Potency result in assay [1], in assay [2], in assay [3] and in assay [4] was “inactive” throughout.

As for `CC(C)C[C@H](NC(=O)[C@H](Cc1ccccc1)NC(=O)c1cnccn1)B(O)O`, the Potency entry in assay [1], in assay [2], in assay [3] and in assay [4] was “inactive” each time.

In the case of `Nc1c(Cl)cc(Cl)cc1[N+](=O)[O-]`, the Potency entry in assay [1], in assay [2], in assay [3] and in assay [4] was “inactive” each time.

Turning to `NCCCOCCOCCOCCCN`, the Potency entry in assay [1], in assay [2], in assay [3] and in assay [4] was “inactive” each time.

For `C1N2CN3CN1CN(C2)C3`, the Potency result in assay [1], in assay [2], in assay [3] and in assay [4] was “inactive” throughout.

As to `Nc1ncnc2c1ncn2[C@@H]1O[C@H](CO)[C@@H](O)[C@H]1O`, the Potency result in assay [1], in assay [2], in assay [3] and in assay [4] was “inactive” throughout.

Consider `[Cl][Dy]([Cl])[Cl]`, for which the Potency entry in assay [1], in assay [2], in assay [3] and in assay [4] was “inactive” in each case.

For `COC(=O)c1sccc1S(N)(=O)=O`, the Potency entry in assay [1], in assay [2], in assay [3] and in assay [4] was “inactive” throughout.

Take `FC(F)(F)c1ccccc1Cl`: the Potency result in assay [1], in assay [2], in assay [3] and in assay [4] was “inactive” throughout.

In the case of `CCCCCc1cccc(=O)o1`, the Potency entry in assay [1], in assay [2], in assay [3] and in assay [4] was “inactive” each time.
